Data as given in PubChem BioAssay.
A number with no mark means an inactive call. Calls of active or inactive are those of the source. Unless noted, no stated cut-off is given here; in the data, active means inhibition above about 33%; inactive means the rest.

Assays:
[1] = StAR promoter reporter inhibitors, counter-screen for LRH-1 inverse agonist project, cell-based, luminescence, high throughput (AID 651611; in the data active means inhibition above about 28%); details: StAR promoter luciferase reporter counterscreen, at 3.6 µM, hits give high values
[2] = target: Nuclear receptor subfamily 5 group A member 2 (Homo sapiens) (UniProt O00482); assay: LRH-1 (NR5A2) inverse agonists, retest, confirmation, cell-based, luminescence (AID 651613; in the data active means inhibition above about 42%;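 further: HEK293T cells co-transfected with LRH-1 and StAR promoter luciferase reporter; 0% = vehicle wells and 100% = parental cells lacking receptor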); details: cell-based LRH-1 luciferase reporter, inverse agonism; at 3.6 µM; hits give high values
[3] = target: Steroidogenic factor 1 (Homo sapiens) (UniProt Q13285); assay: SF1 (NR5A1) inverse agonists, counter-screen for LRH-1 inverse agonist project, cell-based, luminescence, high throughput (AID 651614; in the data active means inhibition above about 44%;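 further: cells cotransfected with StAR promoter reporter and SF1 expression vector; 0% = vehicle on cells with receptor and 100% = vehicle on cells lacking receptor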); details: cell-based SF1 luciferase reporter, at 3.6 µM, hits give high values
[4] = VP16 transactivation reporter inhibitors, counter-screen for LRH-1 inverse agonist project, cell-based, luminescence, high throughput (AID 651615); details: Gal4-VP16 luciferase reporter cells, at 3.6 µM, hits give high values
[5] = target: Nuclear receptor coactivator 1 (Homo sapiens) (UniProt Q15788); assay: SRC1 coactivator transcriptional activity inhibitors, confirmation, cell-based, luminescence, quadruplicate (AID 588820;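 active means mean inhibition above 46.68%, the untreated control wells mean plus 3 SD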;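 further: 0% = DMSO wells and 100% = gossypol 36 µM treated wells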); details: HEK293 GAL4-SRC1 luciferase reporter, at 3.6 µM, hits give high values
[6] = VP16 transactivation inhibitors, counter-screen for SRC1 inhibitor project, cell-based, luminescence, high throughput (AID 588824; in the data active means inhibition above about 25%); details: cell-based VP16 transactivation luciferase luminescence; at 3.6 µM; hits give high values
[7] = tested on: transactivating tegument protein VP16 (Human herpesvirus 1); assay: VP16 transactivation reporter inhibitors, counter-screen for SRC2 inhibitor project, cell-based, luminescence, single concentration (AID 652007; in the data active means inhibition above about 36%); details: cell-based VP16 transactivation luciferase reporter, at 8.9 µM, hits give high values
[8] = target: Nuclear receptor coactivator 2 (Homo sapiens) (UniProt Q15596); assay: SRC2 coactivator transcriptional activity inhibitors, confirmation, cell-based, luminescence, HEK293, triplicate (AID 652008;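 active means mean inhibition above 46.5%, the solvent-only control mean plus 3 SD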;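 further: 0% = DMSO-treated cells and 100% = Gossypol at 36 µM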); details: HEK293 GAL4-SRC2 luciferase reporter, at 8.9 µM, hits give high values
Sequence of Nuclear receptor coactivator 2 (Homo sapiens) (Q15596 whole entry, looked up, the tested form may be a part): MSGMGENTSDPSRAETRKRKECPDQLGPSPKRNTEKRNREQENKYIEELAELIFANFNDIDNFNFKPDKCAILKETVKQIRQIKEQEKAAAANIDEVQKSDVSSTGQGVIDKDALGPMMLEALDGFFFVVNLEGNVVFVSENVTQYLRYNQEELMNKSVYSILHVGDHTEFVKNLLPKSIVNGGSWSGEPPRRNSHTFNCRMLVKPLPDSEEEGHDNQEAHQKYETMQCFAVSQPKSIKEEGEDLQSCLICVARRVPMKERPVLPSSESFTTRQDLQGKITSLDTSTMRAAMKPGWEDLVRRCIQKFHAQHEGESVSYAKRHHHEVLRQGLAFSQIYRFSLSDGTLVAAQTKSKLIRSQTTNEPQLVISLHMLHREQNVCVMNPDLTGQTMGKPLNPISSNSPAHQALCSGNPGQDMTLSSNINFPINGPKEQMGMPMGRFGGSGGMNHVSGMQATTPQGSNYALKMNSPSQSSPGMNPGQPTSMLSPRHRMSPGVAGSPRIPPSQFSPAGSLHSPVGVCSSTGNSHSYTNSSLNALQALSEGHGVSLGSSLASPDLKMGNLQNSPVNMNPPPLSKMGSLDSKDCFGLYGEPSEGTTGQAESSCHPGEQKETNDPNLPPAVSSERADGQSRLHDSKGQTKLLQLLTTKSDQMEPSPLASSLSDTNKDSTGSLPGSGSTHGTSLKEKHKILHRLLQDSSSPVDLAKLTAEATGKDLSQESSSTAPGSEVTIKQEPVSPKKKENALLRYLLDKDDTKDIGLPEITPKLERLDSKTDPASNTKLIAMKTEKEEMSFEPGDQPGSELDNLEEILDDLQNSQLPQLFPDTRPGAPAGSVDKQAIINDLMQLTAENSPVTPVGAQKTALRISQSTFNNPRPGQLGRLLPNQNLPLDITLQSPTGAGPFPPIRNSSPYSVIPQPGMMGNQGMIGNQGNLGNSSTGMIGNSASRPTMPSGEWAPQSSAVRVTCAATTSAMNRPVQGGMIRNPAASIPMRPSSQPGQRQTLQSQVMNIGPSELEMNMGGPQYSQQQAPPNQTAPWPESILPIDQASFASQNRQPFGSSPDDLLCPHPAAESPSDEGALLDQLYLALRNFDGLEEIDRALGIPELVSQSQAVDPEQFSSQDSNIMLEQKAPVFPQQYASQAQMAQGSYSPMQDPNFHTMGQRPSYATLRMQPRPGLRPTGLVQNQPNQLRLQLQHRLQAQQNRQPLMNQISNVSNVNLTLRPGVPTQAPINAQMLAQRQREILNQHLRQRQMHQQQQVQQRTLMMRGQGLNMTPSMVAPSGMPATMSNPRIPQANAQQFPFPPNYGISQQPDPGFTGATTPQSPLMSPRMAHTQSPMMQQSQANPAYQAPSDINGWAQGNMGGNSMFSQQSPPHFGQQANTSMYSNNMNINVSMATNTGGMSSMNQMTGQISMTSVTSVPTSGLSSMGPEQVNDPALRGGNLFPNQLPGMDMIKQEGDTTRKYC

Sequence of Steroidogenic factor 1 (Homo sapiens) (Q13285 whole entry, looked up, the tested form may be a part): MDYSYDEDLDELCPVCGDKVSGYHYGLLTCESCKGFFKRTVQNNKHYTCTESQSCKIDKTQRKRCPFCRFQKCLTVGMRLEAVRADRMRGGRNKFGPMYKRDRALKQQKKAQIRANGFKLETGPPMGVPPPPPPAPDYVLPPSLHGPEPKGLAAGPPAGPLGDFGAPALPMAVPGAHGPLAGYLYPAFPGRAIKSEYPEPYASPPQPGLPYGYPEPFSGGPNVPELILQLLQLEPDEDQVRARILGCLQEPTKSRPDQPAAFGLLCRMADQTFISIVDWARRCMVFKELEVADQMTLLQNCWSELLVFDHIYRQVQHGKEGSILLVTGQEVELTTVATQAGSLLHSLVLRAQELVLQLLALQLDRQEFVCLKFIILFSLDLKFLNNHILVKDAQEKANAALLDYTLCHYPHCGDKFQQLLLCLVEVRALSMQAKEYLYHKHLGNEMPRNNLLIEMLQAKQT
Sequence of Nuclear receptor subfamily 5 group A member 2 (Homo sapiens) (O00482 whole entry, looked up): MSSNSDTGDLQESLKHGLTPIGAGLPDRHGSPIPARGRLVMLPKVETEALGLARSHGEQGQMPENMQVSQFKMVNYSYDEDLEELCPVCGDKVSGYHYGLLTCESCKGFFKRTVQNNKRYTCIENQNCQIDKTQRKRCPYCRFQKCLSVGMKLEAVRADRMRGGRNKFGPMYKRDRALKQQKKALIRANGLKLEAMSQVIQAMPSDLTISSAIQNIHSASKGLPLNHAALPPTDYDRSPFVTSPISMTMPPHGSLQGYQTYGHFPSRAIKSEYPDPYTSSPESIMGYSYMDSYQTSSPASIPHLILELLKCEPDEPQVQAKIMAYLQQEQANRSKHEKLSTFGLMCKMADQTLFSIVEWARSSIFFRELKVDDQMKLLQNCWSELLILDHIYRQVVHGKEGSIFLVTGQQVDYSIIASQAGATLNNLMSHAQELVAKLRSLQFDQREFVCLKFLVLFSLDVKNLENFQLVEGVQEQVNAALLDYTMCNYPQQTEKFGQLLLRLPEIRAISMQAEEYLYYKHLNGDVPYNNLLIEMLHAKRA
Sequence of Nuclear receptor coactivator 1 (Homo sapiens) (Q15788 whole entry, looked up, the tested form may be a part): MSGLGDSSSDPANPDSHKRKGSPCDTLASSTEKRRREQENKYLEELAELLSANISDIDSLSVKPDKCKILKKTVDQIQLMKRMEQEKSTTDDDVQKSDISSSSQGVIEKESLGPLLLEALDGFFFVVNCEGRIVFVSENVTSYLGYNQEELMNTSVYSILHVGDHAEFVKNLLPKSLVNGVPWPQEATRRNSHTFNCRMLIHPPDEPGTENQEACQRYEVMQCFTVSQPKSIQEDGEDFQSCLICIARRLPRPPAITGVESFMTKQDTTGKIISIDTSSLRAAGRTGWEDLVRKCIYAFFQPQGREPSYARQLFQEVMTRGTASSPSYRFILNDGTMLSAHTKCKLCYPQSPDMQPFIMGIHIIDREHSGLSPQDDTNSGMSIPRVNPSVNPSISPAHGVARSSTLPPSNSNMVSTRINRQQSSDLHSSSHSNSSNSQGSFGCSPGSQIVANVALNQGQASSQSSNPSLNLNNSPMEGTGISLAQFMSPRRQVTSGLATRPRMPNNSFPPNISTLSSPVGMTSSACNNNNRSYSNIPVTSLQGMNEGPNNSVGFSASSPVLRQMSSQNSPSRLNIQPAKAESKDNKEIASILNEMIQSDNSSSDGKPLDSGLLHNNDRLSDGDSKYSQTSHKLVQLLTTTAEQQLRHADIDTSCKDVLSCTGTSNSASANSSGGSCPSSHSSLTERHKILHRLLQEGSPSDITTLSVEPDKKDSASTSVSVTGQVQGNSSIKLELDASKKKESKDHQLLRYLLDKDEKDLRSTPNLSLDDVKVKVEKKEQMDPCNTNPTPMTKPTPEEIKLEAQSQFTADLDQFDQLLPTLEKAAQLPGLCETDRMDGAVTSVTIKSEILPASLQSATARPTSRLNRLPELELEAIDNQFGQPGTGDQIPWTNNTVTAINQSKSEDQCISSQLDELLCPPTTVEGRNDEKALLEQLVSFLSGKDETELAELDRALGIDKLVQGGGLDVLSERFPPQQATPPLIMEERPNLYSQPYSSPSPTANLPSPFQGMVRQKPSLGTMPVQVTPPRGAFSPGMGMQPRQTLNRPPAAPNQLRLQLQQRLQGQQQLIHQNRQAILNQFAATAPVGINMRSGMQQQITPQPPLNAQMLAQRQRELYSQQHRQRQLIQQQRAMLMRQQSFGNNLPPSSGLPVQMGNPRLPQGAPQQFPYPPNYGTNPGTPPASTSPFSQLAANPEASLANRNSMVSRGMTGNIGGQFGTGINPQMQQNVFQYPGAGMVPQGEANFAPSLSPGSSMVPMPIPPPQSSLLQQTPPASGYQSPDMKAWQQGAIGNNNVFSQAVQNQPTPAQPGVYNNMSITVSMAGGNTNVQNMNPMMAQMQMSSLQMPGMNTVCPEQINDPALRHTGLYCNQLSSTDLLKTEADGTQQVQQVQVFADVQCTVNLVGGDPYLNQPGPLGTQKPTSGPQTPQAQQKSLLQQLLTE

SMILES	inhibition [1]	inhibition [2]	inhibition [3]	inhibition [4]	inhibition [5]	inhibition [6]	inhibition [7]	inhibition [8]
CCC(C)N1C(=O)/C(=C\c2ccc(N3CCCCCC3)cc2)C(=O)NC1=S (stereo not drawn)	1.31%	58.9% (active)	40.2%	-2.53%	–	–	–	–
Cc1cc(S(=O)(=O)NC(C)C)ccc1OCC(=O)N1CCN(Cc2ccc3c(c2)OCO3)CC1	16.6%	52.9% (active)	40%	19.5%	–	–	–	–
CC(C)(C)c1ccc(CSc2cnn(C(C)(C)C)c(=O)c2Cl)cc1	28.1% (active)	99.2% (active)	63.8% (active)	57.7% (active)	-34.9%	44.7% (active)	–	–
CCCCn1c(NC(=O)c2ccc(Br)o2)c(C(=O)OCC)c2nc3ccccc3nc21	27.1%	27.8%	45.6% (active)	7.64%	–	–	–	–
COc1ccc(-n2nnnc2C(c2ccccc2)N2CCC(n3c(=O)[nH]c4ccccc43)CC2)cc1 (stereo not drawn)	–	–	–	–	-22.4%	5.11%	–	–
Cc1cc(OC(=O)c2ccco2)c2c3c(c(=O)oc2c1)CCCC3	7.67%	56% (active)	47.2% (active)	20.2%	–	–	–	–
C=C1C(=O)O[C@@H]2C[C@@H](C)[C@@H]3C4OC4C(=O)[C@@]3(C)[C@@H](O)[C@H]12 (stereo partly drawn)	-30%	60.7% (active)	67.9% (active)	82.8% (active)	–	–	–	–
COc1ccc(-n2nnnc2C(CCSC)N2CCC(n3c(=O)[nH]c4ccccc43)CC2)cc1 (stereo not drawn)	–	–	–	–	-13.8%	-1.55%	–	–
CC(=O)c1cn(Cc2ccccc2C#N)c2ccccc12	28.8% (active)	57.2% (active)	55.8% (active)	55.5% (active)	–	–	–	–
Cc1ccc2c(C)c3ccc4ccccc4c3c[n+]2c1	28.1% (active)	99.6% (active)	39.4%	78% (active)	17.2%	31.6% (active)	–	–
N#Cc1c(Br)n(C2OC(CO)C(O)C2O)c2ncnc(N)c12 (stereo not drawn)	61.8% (active)	77.3% (active)	63.2% (active)	48.6% (active)	40.9%	29.9% (active)	-16.7%	54.4% (active)
